# Active and inactive are the calls of the source. The calls were made as follows: active = hit-call score of the fitted dose curve at least 0.9, where 1 is the maximum; inactive = score below 0.9.
# Assay: BSK_3C_SRB: Viability Assessment in the BioMAP Diversity Plus: 3C Assay (AID 2283023);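 also: fitted both ways against DMSO so a hit may be signal rise or drop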
# Conditions: primary human endothelial cells (HUVEC)
# Protocol: BSK_3C is a cell-based, multiplexed-readout assay that uses umbilical vein endothelium, a human vascular primary cell, with measurements taken at 24 hours after chemical dosing in a 96-well plate.BSK_3C_SRB is an assay component measured in the BSK_3C assay. It measures 0.1% sulforhodamine related to cell death using Sulforhodamine staining technology.Data from the assay component BSK_3C_SRB was analyzed into 1 assay endpoint. This assay endpoint, BSK_3C_SRB, was analyzed with bidirectional fitting relative to DMSO as the negative control and baseline of activity. Using a type of viability reporter, gain or loss-of-signal activity can be used to understand changes in the signaling. Furthermore, this assay endpoint can be referred to as a primary readout, because this assay has produced multiple assay endpoints where this one serves a signaling function. To generalize the intended target to other relatable targets, this assay endpoint is annotated to the cell morphology intended target family, where the subfamily is cell conformation.
# The levels of cell surface (or secreted, indicated by the prefix "s") biomarker endpoints were measured by ELISA. Overt cytotoxicity to cells in confluent adherent cultures (all systems other than the BT system) was assessed by measuring total protein levels using sulforhodamine B (SRB) staining in parallel cultures at the time of biomarker measurements, indicated as SRB endpoints. For proliferation assays for adherent cell types, individual cell types are cultured at sub-confluence and relative cell numbers quantified by SRB staining at time points optimized for each system (48 h: 3C and CASM3C systems; 72 h: BT and HDF3CGF systems; 96 h: SAg system). SRB was performed by staining cells with 0.1% SRB after fixation with 10% TCA and reading wells at 560 nm.Viability and proliferation of PBMC (T cells) was quantified by Alamar Blue reduction for the SAg and BT systems. For PBMC viability (referred to as PBMC Cytotoxicity within the assay endpoint names), cells were plated (75,000/well in a 96-well plate) and then chemical samples added for 1 h before addition of activators, SEB and TSST-1 (20 ng/mL final concentration each). Cells were incubated for 90 h. Then, Alamar Blue (20 uL/well) (Invitrogen, Cat DAL1100) was added for 6 h, and the plates were read with a fluorescence microplate reader at 546/580 nm (excitation/emission). For PBMC proliferation, cells were plated and activated as above but incubated for only 16 h prior to addition of Alamar Blue. Plates were read after 6 h.
Structure (SMILES),AC50,outcome
[Cl][Sn]([c]1ccccc1)([c]1ccccc1)[c]1ccccc1,0.188 µM (active),
OC(Cc1ccccc1Cl)(Cn1cncn1)C1(Cl)CC1 (stereo not given),,inactive
c1ccc2sc(SNC3CCCCC3)nc2c1,,inactive
C#CCOC(=O)/C=C(C)/C=C/CC(C)CCCC(C)C (stereo not given),32.1 µM (active),
O=C(N[C@H]1CN2CCC1CC2)c1ccc2c(c1)OCCO2,,inactive
OCCCCO,,inactive
CC(C)O.CC(C)O.OCCN(CCO)CCO.OCCN(CCO)CCO.[Ti],,inactive
Oc1ccc(Cc2ccc(O)cc2)cc1,,inactive
O=c1oc2ccccc2c(O)c1C(CC(O)c1ccc(-c2ccc(Br)cc2)cc1)c1ccccc1 (stereo not given),10.7 µM (active),
N#Cc1cccnc1,,inactive
OCCN(CCO)CCO,,inactive
CC(C)(COCC1CO1)COCC1CO1 (stereo not given),,inactive
CCOC(=O)C(SP(=S)(OC)OC)c1ccccc1 (stereo not given),32.6 µM (active),
Cc1cccc(OP(=O)(Oc2cccc(C)c2)Oc2cccc(C)c2)c1,,inactive
O=C(CCl)NCO,,inactive
O=[N+]([O-])c1cccc2ccccc12,,inactive
CCOC(=O)CC(=O)CCl,,inactive
CCC(C)(C#N)N=NC(C)(C#N)CC (stereo not given),,inactive
O=C(O)COc1cc(Cl)c(Cl)cc1Cl,,inactive
CC1(C)[C@H](C(=O)O[C@H](C#N)c2cccc(Oc3ccccc3)c2)[C@@H]1/C=C(\Cl)C(F)(F)F,,inactive

Structure (SMILES),AC50,outcome
N#CCCC(Br)(C#N)CBr (stereo not given),5.06 µM (active),
CC(C)(C)c1ccccc1O,,inactive
CCCCCCCCCCCCc1cccc(S(=O)(=O)O)c1,,inactive
C[C@]12CC[C@@H](O)C[C@@H]1CC[C@@H]1[C@@H]2CC[C@]2(C)C(=O)CC[C@@H]12,,inactive
CCOP(=O)(OCC)SCCSCC,,inactive
Nc1ccc(N)cc1,,inactive
Oc1cc(Cl)c(Cl)cc1Cl,28.7 µM (active),
O=S(=O)(c1ccc(Cl)cc1)c1cc(Cl)c(Cl)cc1Cl,5.42 µM (active),
CCN(CC)C(=O)C(Cl)=C(C)OP(=O)(OC)OC,,inactive
O=[N+]([O-])c1ccc(Nc2ccccc2)cc1,,inactive
Cc1ccccc1OP(=O)(Oc1ccccc1)Oc1ccccc1,35.8 µM (active),
CCCCCCCCCCCCN(C)C,20 µM (active),
CCCCN(CCCC)C(=S)[S-].CCCCN(CCCC)C(=S)[S-].[Ni+2],,inactive
c1ccc(-c2cccc(-c3ccccc3)c2)cc1,10.7 µM (active),
C=CC(Cl)CCl (stereo not given),,inactive
Cc1ccc2nc3sc(=O)sc3nc2c1,6.71 µM (active),
CCCCOC(=O)COC(=O)c1ccccc1C(=O)OCCCC,,inactive
Oc1cccc(-c2ccccc2)c1,20 µM (active),
CC(C)(C)c1cc([N+](=O)[O-])cc(C(C)(C)C)c1O,0.815 µM (active),
Clc1cccc(Cl)c1,,inactive

# From PubChem BioAssay (EPA / NIEHS)
